A short description of test [1]: optical density shifts of acrAB sulA E. coli – strain DRC41, OD650, 48 h, E. coli filamentation inducer project, primary screen (AID 1152).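 Further: E. coli MC1000 strain DRC41 lacking acrAB efflux pump and sulA.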 Particulars: higher = more signal, called active from +8 up or from −8 down.
A short description of test [2]: probe aLefty1 binding on compound microarray – biochemical, small-molecule microarray, 635/667 nm fluorescence, primary screen (AID 1153).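 Further: score merges spot fluorescence with signal-to-noise ratio from the scanned slide images.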 To be noted: higher = more signal.
A short description of test [3]: plasmodial surface anion channel blockers, osmotic lysis – cell-based, P. falciparum Indochina, OD700, 1 h, primary screen (AID 1154). Particulars: P. falciparum Indochina infected RBC osmotic lysis, higher = more signal, called active from +8 up or from −8 down.
Test [4] is described as follows: plasmodial surface anion channel blockers, osmotic lysis – cell-based, P. falciparum Indochina, OD700, 2 h, primary screen (AID 1155).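 Further: lysis reports solute entry through the parasite surface anion channel PSAC.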 To be noted: P. falciparum Indochina infected erythrocytes, higher = more signal, called active from +8 up or from −8 down.
A short description of test [5]: changes in parasitized red cell lysis, either direction – P. falciparum Indochina, OD700, 3 h, PSAC antagonist project, primary screen (AID 1156). To be noted: P. falciparum-infected erythrocytes, osmotic lysis, higher = more signal, called active from +8 up or from −8 down.
A short description of test [6]: plasmodial surface anion channel blockers, osmotic lysis – cell-based, P. falciparum Indochina, OD700, 18 h, primary screen (AID 1157). To be noted: P. falciparum Indochina infected erythrocytes, osmotic lysis OD700, 18 h; higher = more signal, called active from +8 up or from −8 down.
Test [7] in a line: S6 kinase pathway phospho-S6 level changes – cell-based, A549, cytoblot, luminescence, serum-stimulated, primary screen (AID 1158).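 Further: serum-stimulated A549 lung adenocarcinoma cells; signal is phosphorylated S6 detected by cytoblot immunostaining with HRP secondary.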 To be noted: 5 h, higher = more signal.
In test [8] the target is NADPH oxidase 2 (Homo sapiens) (UniProt P04839). The experiment in a line: compounds shifting NOX2 Amplex Red fluorescence – cell-based, HEK293-NOX2, PMA-stimulated, NOX inhibitor project, primary screen (AID 1159). Further: test concentration not given here. To be noted: 45 min, higher = more signal, called active from +8 up or from −8 down.
For test [9], the target named is NADPH oxidase 4 (Homo sapiens) (UniProt Q9NPH5). Put plainly: compounds shifting NOX4 Amplex Red fluorescence – cell-based, HEK293-NOX4, tetracycline-induced, NOX inhibitor project, primary screen (AID 1160). Particulars: HEK293-NOX4, Amplex Red H2O2 fluorescence, 45 min; higher = more signal, called active from +8 up or from −8 down.
Test [10] has as its target NADPH oxidase 5 (Homo sapiens) (UniProt Q96PH1). Put plainly: compounds shifting NOX5 Amplex Red fluorescence – cell-based, HEK293-NOX5, NOX inhibitor project, primary screen (AID 1161). To be noted: HEK293-NOX5, ionomycin, 45 min, higher = more signal.
A short description of test [11]: compound effects on lung adenocarcinoma cell viability – A549, calcein-AM fluorescence, 48 h, basal, profiling panel (AID 1162). Further: test concentration not given here. To be noted: higher = more signal.
Test [12] in a line: compound effects on differentiated 3T3-L1 adipocyte viability – cell-based, 3T3-L1 adipocytes, calcein-AM fluorescence, 48 h, basal, profiling panel (AID 1163). Further: test concentration not given here. Particulars: 3T3-L1 adipocytes viability, higher = more signal.
Test [13] is described as follows: compound effects on hepatocellular carcinoma cell viability – HepG2, calcein-AM fluorescence, 48 h, basal, profiling panel (AID 1164). Further: test concentration not given here. Particulars: higher = more signal.
Test [14] is described as follows: compound effects on multiple myeloma cell viability – MM1S, calcein-AM fluorescence, 48 h, basal, profiling panel (AID 1165).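 Further: viability of MM1S multiple myeloma cells under basal unstimulated conditions; test concentration not given here.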 To be noted: higher = more signal.
The nature of test [15]: calcein-AM signal in unstimulated myeloma cells – cell-based, calcein-AM fluorescence, 48 h, PK04 Diversity Set, profiling panel (AID 1166).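 Further: cells grown under basal conditions without added stimulus; test concentration not given here.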 Particulars: RPMI8226 myeloma viability, higher = more signal.
Test [16] can be described thus: JC-1 mitochondrial signal, unstimulated HepG2 cells – cell-based, JC-1 fluorescence, 24 h, 100 nL compound, profiling panel (AID 1167). Further: test concentration not given here. Particulars: HepG2 mitochondrial potential, higher = more signal.
Test [17] is described as follows: JC-1 mitochondrial signal, unstimulated adipocytes – cell-based, JC-1 fluorescence, 3T3-L1 adipocytes, 24 h, 100 nL compound, profiling panel (AID 1168). Further: test concentration not given here. To be noted: JC-1 mitochondrial fluorescence, higher = more signal, called active from +8 up or from −8 down.
The nature of test [18]: JC-1 mitochondrial signal, unstimulated myeloma cells – cell-based, JC-1 fluorescence, RPMI8226, 24 h, 100 nL compound, profiling panel (AID 1169). Further: test concentration not given here. Particulars: JC-1 mitochondrial potential fluorescence, higher = more signal.
Test [19] can be described thus: JC-1 mitochondrial signal, unstimulated MM1S myeloma – cell-based, JC-1 fluorescence, 24 h, 100 nL compound, profiling panel (AID 1170). Further: test concentration not given here. To be noted: MM1S mitochondrial potential, higher = more signal.
The nature of test [20]: resazurin metabolic signal in A549 cells – cell-based, resazurin fluorescence, 24 h, PK04 Diversity Set, profiling panel (AID 1171). Further: test concentration not given here. Particulars: A549 viability, higher = more signal, called active from +8 up or from −8 down.

The source made the active and inactive calls.

Chain of NADPH oxidase 2 (Homo sapiens) (P04839 whole entry, looked up): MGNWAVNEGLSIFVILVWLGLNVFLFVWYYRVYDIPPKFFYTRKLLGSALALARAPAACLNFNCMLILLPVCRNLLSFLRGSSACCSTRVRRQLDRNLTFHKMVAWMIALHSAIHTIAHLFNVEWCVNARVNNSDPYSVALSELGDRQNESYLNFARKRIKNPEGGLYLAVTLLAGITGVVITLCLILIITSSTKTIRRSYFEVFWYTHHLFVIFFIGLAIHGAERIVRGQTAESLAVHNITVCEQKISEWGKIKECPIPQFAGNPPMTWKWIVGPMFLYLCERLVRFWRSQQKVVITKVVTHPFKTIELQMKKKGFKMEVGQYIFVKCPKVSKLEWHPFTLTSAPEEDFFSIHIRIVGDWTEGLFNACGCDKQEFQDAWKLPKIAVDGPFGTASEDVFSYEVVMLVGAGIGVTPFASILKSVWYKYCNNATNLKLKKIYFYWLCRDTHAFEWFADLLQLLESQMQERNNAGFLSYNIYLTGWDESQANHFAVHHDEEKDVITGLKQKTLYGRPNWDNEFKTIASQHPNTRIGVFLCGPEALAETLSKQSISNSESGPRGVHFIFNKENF
Chain of NADPH oxidase 4 (Homo sapiens) (Q9NPH5 whole entry, looked up): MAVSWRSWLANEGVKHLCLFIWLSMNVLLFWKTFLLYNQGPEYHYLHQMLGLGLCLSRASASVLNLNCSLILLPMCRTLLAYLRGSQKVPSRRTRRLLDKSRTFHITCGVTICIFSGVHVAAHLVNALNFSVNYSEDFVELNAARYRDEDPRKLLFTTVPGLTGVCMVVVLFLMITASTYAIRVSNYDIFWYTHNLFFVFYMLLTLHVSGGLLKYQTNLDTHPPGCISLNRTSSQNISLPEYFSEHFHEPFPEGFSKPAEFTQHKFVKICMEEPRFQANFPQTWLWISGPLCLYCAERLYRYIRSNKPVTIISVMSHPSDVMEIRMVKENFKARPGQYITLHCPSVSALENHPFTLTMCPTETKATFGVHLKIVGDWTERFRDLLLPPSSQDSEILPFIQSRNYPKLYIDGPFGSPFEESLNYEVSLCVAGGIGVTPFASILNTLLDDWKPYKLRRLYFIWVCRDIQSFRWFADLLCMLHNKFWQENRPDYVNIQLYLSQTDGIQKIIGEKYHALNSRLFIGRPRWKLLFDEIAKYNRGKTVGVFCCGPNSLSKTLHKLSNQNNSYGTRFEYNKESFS
Chain of NADPH oxidase 5 (Homo sapiens) (Q96PH1 whole entry, looked up): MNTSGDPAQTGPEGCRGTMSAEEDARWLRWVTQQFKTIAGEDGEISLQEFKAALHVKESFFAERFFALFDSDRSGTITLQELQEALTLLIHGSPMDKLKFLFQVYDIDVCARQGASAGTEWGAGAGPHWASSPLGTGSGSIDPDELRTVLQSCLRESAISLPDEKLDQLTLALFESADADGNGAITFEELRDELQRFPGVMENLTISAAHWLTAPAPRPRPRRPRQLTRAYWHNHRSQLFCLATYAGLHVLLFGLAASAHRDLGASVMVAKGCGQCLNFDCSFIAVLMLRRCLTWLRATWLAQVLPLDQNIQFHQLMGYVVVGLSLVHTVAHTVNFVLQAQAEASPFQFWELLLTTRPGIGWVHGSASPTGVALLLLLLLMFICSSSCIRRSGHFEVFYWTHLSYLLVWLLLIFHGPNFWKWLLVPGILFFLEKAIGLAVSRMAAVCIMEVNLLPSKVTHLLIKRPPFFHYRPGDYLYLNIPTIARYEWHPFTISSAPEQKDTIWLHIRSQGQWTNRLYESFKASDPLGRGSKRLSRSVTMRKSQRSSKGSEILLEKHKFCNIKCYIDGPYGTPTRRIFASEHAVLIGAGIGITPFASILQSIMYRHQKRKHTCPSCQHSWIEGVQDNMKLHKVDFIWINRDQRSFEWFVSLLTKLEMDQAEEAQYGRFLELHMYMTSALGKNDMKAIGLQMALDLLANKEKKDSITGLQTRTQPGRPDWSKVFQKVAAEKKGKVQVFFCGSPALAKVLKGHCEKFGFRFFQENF

Regarding `COCCOC(=O)N1C(=O)[C@@]2(c3cc(C#CCNC(N)=O)ccc31)[C@H](C(=O)N1CCCCCCC1)[C@H]1C(=O)O[C@H](c3ccccc3)[C@H](c3ccccc3)N1[C@@H]2c1ccccc1OCCO`, the z-score was -0.332 (inactive) in test [1]; 1.17 (inactive) in test [3]; 1.53 (inactive) in [4]; 0.926 (inactive) in test [5]; 0.927 (inactive) in test [6]; 0.344 in test [7]. The z-score in test [8] is 1.66 (inactive); in [9], 0.683 (inactive); in test [10] it was 0.357; in test [11], 1.01; in [12] it was -0.177; in test [13], 1.04. Further, the z-score in test [14] was 1.38; in test [15], 0.767; in test [16], -1.3; in test [17] it was 0.315 (inactive); in [18] it was -0.587; in test [19] it was -1.57. Moreover, in test [20], the z-score was -0.307 (inactive). In test [2], this molecule came in with a composite z-score of 1.28.

Regarding `C=C(CCCC)C(=O)CC[C@@H](OC(=O)c1cccnc1)c1cccc(OCCO)c1`, the z-score is 0.381 (inactive) in test [1]; 26.7 (active) in [3]; 13.1 (active) in test [4]; 1.28 (inactive) in test [5]; 1.14 (inactive) in [6]; -0.712 in [7]. Further, the z-score in [8] was 0.849 (inactive); in [9] it was 0.849 (inactive); in test [10] it was -1.41; in test [11], 1.17; in test [12], 0.977; in test [13], -0.865. In addition, the z-score in [14] was -3.38; in test [15], -2.93; in test [16], 0.558; in test [17] it was 0.645 (inactive); in [18], -0.721; in test [19], -1.68. For the same molecule, the z-score in test [20] is 0.468 (inactive). The molecule also had a composite z-score in [2] of -0.0954.

Consider `CN(C)CCCC[C@@H]1NC(=O)[C@@H]2C[C@H](C(=O)O)[C@H](c3ccc(O)cc3)N2C1=O`, for which the z-score in [1] was 2.66 (inactive); in [3] it was 0.847 (inactive); in test [4] it was -1.57 (inactive); in test [5], -3.19 (inactive); in test [6] it was -1.98 (inactive); in [7], 1.03. Besides, the z-score in [8] was -2.71 (inactive); in test [9], -3.88 (inactive); in [10], -2.48; in [11], -0.533; in test [12], 1.36; in test [13], -1.03. In addition, the z-score was -3.01 in test [14]; -0.102 in [15]; 1.26 in [16]; 0.292 (inactive) in test [17]; -0.0425 in test [18]; -0.971 in [19]. Further, in test [20], the z-score is -0.385 (inactive). In test [2], the composite z-score is 0.616.

For the molecule `COC(=O)[C@@]1(Cc2ccccc2CN=[N+]=[N-])N=C(c2ccc(OCCCO)cc2)O[C@H]1c1ccccc1N=[N+]=[N-]`, the z-score is -0.55 (inactive) in test [1]; 26.8 (active) in test [3]; 16.8 (active) in test [4]; 1.76 (inactive) in test [5]; 2.33 (inactive) in test [6]; 0.166 in [7]. Also, the z-score in test [8] was -1.2 (inactive); in test [9] it was 1.25 (inactive); in [10], 0.841; in [11], -2.1; in test [12] it was 0.0397; in test [13] it was -2.36. Moreover, the z-score in test [14] was -2.99; in [15] it was -3.63; in test [16] it was -0.00729; in test [17], -0.222 (inactive); in [18], -1.19; in test [19] it was -2.29. Also, the z-score in test [20] is -1.35 (inactive). Besides, in test [2], the composite z-score came out at 0.495.

Consider `CCCC=C(CCC)[C@@H](NS(=O)(=O)c1ccc(-c2ccccc2)cc1)c1ccc(C(=O)OC)cc1`, for which the z-score in test [1] was -2.25 (inactive); in [3], 0.757 (inactive); in [4] it was -0.515 (inactive); in [5], 0.248 (inactive); in test [6] it was -1.71 (inactive); in test [7], 2.45. In addition, the z-score was -4.5 (inactive) in test [8]; -4.82 (inactive) in test [9]; -2.09 in test [10]; -1.34 in [11]; 0.906 in test [12]; -1.52 in test [13]. The z-score in test [14] is -1.18; in test [15] it was -2.93; in test [16], -4.34; in test [17], 0.0846 (inactive); in test [18] it was 0.326; in [19], -1.78. For the same molecule, the z-score in test [20] was 1.35 (inactive). This molecule also had a composite z-score in test [2] of -0.202.

For `CC(c1ccccc1)C(O)C1C=CC2C(=O)N(C)C(=O)C2N1N(c1ccccc1)c1ccccc1` (stereo not given), the z-score in [1] is -1.04 (inactive); in test [3] it was 1.02 (inactive); in test [4] it was 0.386 (inactive); in test [5], 0.625 (inactive); in test [6] it was 0.777 (inactive); in [7], -0.987. The z-score in test [8] is -0.735 (inactive); in test [9], -0.411 (inactive); in [10] it was -0.649; in [11], -0.279; in [12], -1.94; in test [13] it was 0.919. Besides, the z-score in [14] was 0.455; in [15] it was 0.427; in [16] it was -0.288; in test [17], -1.37 (inactive); in [18] it was -0.17; in test [19], -0.939. Also, the z-score in test [20] is -0.346 (inactive). In addition, the composite z-score in test [2] was 0.391.

`Cc1ccc(S[C@]2(C(=O)O)CC(=O)N(Cc3ccccc3)[C@@H]2c2ccc(CO)cc2)cc1`: the z-score in test [1] was 2.89 (inactive); in [3], 2.85 (inactive); in [4], -0.263 (inactive); in [5], 1.09 (inactive); in test [6], -0.707 (inactive); in test [7] it was 0.462. Moreover, the z-score was -0.198 (inactive) in test [8]; -0.197 (inactive) in test [9]; 1.6 in test [10]; 0.633 in [11]; -0.671 in test [12]; -0.18 in test [13]. Moreover, the z-score in test [14] is -0.476; in test [15], 0.607; in [16] it was 0.536; in test [17] it was 0.923 (inactive); in test [18], 0.118; in test [19], -0.418. The z-score in test [20] was 0.477 (inactive). Further, the composite z-score in test [2] came to 0.0215.

For the molecule `CO[C@H]1COC(=O)[C@H](C)NC(=O)CC=C[C@@H](C)[C@H](NS(=O)(=O)c2ccc(C)cc2)COC(=O)CC=C[C@@H]1C`, the z-score in [1] is -0.154 (inactive); in test [3], 0.868 (inactive); in test [4], 0.41 (inactive); in test [5], 0.229 (inactive); in test [6], 0.33 (inactive); in test [7], 0.356. The z-score in test [8] was 0.734 (inactive); in test [9], 0.631 (inactive); in [10], 0.971; in test [11] it was -0.199; in [12], 1.76; in test [13], -0.261. Moreover, the z-score in [14] was 0.436; in test [15], 0.769; in test [16] it was 0.645; in test [17], -0.236 (inactive); in test [18] it was -0.081; in [19] it was 0.753. Besides, in test [20], the z-score is 0.317 (inactive). In test [2], the composite z-score was -0.232.

(Values after PubChem BioAssay.)
